# Screening data (PubChem)
# Shown are actives, neighbours in structure and some others; about 3.9% of the full set was active somewhere.
# esBAF inh = inhibitors of esBAF chromatin remodeling in mouse ES cells. Bmi1-luciferase knock-in reporter, 24 h; 100% = twice the neutral-well signal. reporter increase, % at 12.5 µM. actives 2% (n = 350,000); in the data active = activation above about 40%; inconclusive = no clear call, values can overlap the other calls;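 also: 0% = median of the plate's neutral control wells and 100% = double that signal; a rise in the Bmi1 reporter signal indicates esBAF inhibition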
# HSF-1 act = increases HSF-1 driven luciferase reporter signal | NIH3T3-HGL HSF-1 luciferase reporter, MG132, 8 h; 100% = twice DMSO control signal | activation, % at 9 µM | actives 1.7% (n = 300,000);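 active = mean replicate activation of at least 50% with a set share of replicates each reaching 50%; inconclusive = only one of those two conditions met; inactive = mean below 50% and too few replicates reaching it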;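 also: 0% = median of the neutral control wells and 100% = twice that signal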
# MITF act = activators of MITF-driven TRPM1 promoter activity in SK-MEL-5 cells | activation, % at 12.5 µM | actives 0.75% (n = 300,000) | SK-MEL-5 TRPM1-promoter luciferase, 24 h; % of positive control, neutral wells = 0;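 active = mean activation of at least 80% with every replicate also reaching 80%; inconclusive = mean reaches 80% but some replicate falls short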;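 also: 0% = neutral control wells and 100% = parthenolide positive control wells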
# HSF1 inhib = HSF1 inhibition; actives 0.77% (n = 300,000); activity change, negative = inhibition, % at 7.5 µM (by protocol); NIH3T3-HGL HSE-luciferase, MG132-induced, luminescence 8 h; stronger effect = lower value;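 active = more than half of replicate wells show activity change below -50%, luminescence cut by over half; inconclusive = some wells, but at most half, below -50%; inactive = no replicate well below -50%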;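 also: luciferase reports HSF-1 transcriptional activity via heat shock element; 0% = median of DMSO wells and -100% = zero luminescence signal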
# Wnt act = activates Wnt/beta-catenin signaling in a reporter cell assay. activation, % at 9.35 µM. actives 1.2% (n = 300,000). activator, plate reader; in the data active = activation above about 30%, passing the limit was not always enough; inconclusive = no clear call, values can overlap the other calls;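 also: 0% = neutral control wells and 100% = positive control wells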
# * marks the source's active call; other numbers are inactive results; ? = inconclusive; . = no result given.
SMILES,esBAF inh,HSF-1 act,MITF act,HSF1 inhib,Wnt act
COc1ccc(/C=N/Nc2ccc(C(=O)O)cc2)cc1OC,7,-30,28,-20,33*
C[C@H]1CN([C@@H](C)CO)C(=O)c2cc(-c3ccc(F)cc3)cnc2O[C@H]1CN(C)CC1CCCC1,-15,.,.,.,.
C[C@H]1CN([C@@H](C)CO)C(=O)c2cc(NC(=O)C3CCCCC3)ccc2O[C@@H]1CN(C)C(=O)Nc1ccc(F)cc1,-2,.,.,.,.
C[C@@H]1CCCCO[C@@H](CN(C)C(=O)Cc2ccccc2)[C@@H](C)CN([C@@H](C)CO)C(=O)c2cc(NC(=O)Nc3ccc(F)cc3)ccc2O1,-1,.,.,.,.
C[C@H](CO)N1C[C@H](C)[C@H](CN(C)C(=O)Nc2cccc3ccccc23)Oc2ccc(NS(=O)(=O)c3cn(C)cn3)cc2CC1=O,4,.,.,.,.
O=C(/C=C/c1ccco1)Nc1scc(-c2ccccc2)c1C(=O)O,.,.,27,.,42*
CC1Cc2ccccc2N1C(=O)CSc1ncccc1C(=O)O (centres undefined),-5,-81,-5,-78*,.
CO[C@H]1CN(C)C(=O)c2ccc(NS(=O)(=O)CC(F)(F)F)cc2OC[C@H](C)N(C)C[C@H]1C,-4,.,.,.,.
CCOC(=O)C(C)n1cnc2sc3c(c2c1=O)CCC3 (centres undefined),6,-3,9,5,.
Cc1ccc(C2CCN(C(=O)Nc3ccc(F)cc3)C2)cc1 (centres undefined),63*,8,95*,18,-1
C[C@@H]1CCCCO[C@@H](CN(C)Cc2ccc(Cl)c(Cl)c2)[C@H](C)CN([C@@H](C)CO)C(=O)c2cc(NC(=O)C3CCCCC3)ccc2O1,5,.,.,.,.
O=C(Nc1ccc(S(=O)(=O)N2CCOCC2)cc1)c1ccc(Br)o1,-12,59*,.,12,.
CCOC(=O)c1sc(NC(=O)c2cc3ccccc3o2)nc1C,.,44,-39,3,12
CC(C)CC#Cc1ccc2c(c1)O[C@H](CN(C)Cc1cccnc1)[C@@H](C)CN([C@@H](C)CO)S2(=O)=O,2,.,.,.,.
COC(=O)C(=C/C(C)=C/c1cccs1)C(=O)OC,2,66*,-5,32,0
CNC[C@@H]1Oc2ccc(NS(=O)(=O)c3ccc(F)cc3)cc2C(=O)N([C@H](C)CO)C[C@@H]1C,0,.,.,.,.
O=C(NC(CO)(CO)CO)c1coc(=O)c(Br)c1,3,65*,10,14,.
O=C(C[C@@H]1CC[C@H]2[C@@H](COC[C@@H](O)CN2Cc2cccc(F)c2)O1)NCC1CCCCC1,-1,.,.,.,.
Nc1c(C(=O)Nc2ccc3c(c2)OCCO3)nnn1Cc1ccc(F)cc1,96*,31,116*,28,26
C[C@@H]1CCCCO[C@H](CN(C)S(=O)(=O)c2cccs2)[C@H](C)CN([C@H](C)CO)C(=O)c2cc(NC(=O)C3CCCCC3)ccc2O1,1,.,.,.,.
O=C(Nc1nc(-c2cccs2)cs1)c1cccc(S(=O)(=O)N2CCCCCC2)c1,12,-70,14,-61*,.
O=C1C=CC(O)(c2cc(=O)c3c(O)cc(O)cc3o2)C=C1,-77,-93,-80,-91*,-24
COc1ccc(NC(=O)N(C)C[C@H]2Oc3ccc(NC(=O)NC(C)C)cc3CC(=O)N([C@H](C)CO)C[C@@H]2C)cc1,1,.,.,.,.
CC(C)C(=O)Nc1cccc(C(=O)Nc2cc([N+](=O)[O-])ccc2Cl)c1,.,-1,-2,-9,-2
COc1ccccc1NC(=O)COC(=O)c1c(C)nn(-c2ccccc2)c1C,59*,.,100*,.,-2
SMILES,esBAF inh,HSF-1 act,MITF act,HSF1 inhib,Wnt act
Oc1ccc(N=Nc2ccccc2)cc1,6,21,91*,20,34*
O=C(CSc1n[nH]c(=O)n1C1CC1)c1ccc2c(c1)OCCO2,.,?,.,26,38*
C[C@@H]1CN([C@H](C)CO)S(=O)(=O)c2ccc(-c3ccncc3)cc2O[C@H]1CN(C)Cc1ccccn1,2,.,.,.,.
C[C@H](CO)N1C[C@H](C)[C@H](CN(C)C(=O)Nc2cccc(F)c2)Oc2ncc(C3=CCCCC3)cc2C1=O,1,.,.,.,.
CCCC12CN3CC(C)(CN(C1)C3c1cccs1)C2=O (centres undefined),.,62*,.,44,1
CN(C)C(=O)C[C@@H]1CC[C@@H]2[C@H](COC[C@@H](O)CN2CC2CC2)O1,0,.,.,.,.
O=C(N/N=C/c1ccccc1Cl)c1cccc(F)c1,53*,73*,?,42,40*
C[C@H](CO)N1C[C@H](C)[C@H](CN(C)C(=O)c2ccncc2)OCCCC[C@H](C)Oc2ccc(NC(=O)NC3CCCCC3)cc2C1=O,-2,.,.,.,.
COCCOc1ccc(C(F)(F)F)cc1NC(=O)c1ccc(C(F)(F)F)cc1,.,-3,-3,-6,0
O=C(NC1=NCCS1)c1cccc(Br)c1,48*,14,.,3,42*
COc1ccc(NC(=O)Nc2cccc3c2O[C@@H](CN(C)S(=O)(=O)c2ccc(C)cc2)[C@@H](C)CN([C@H](C)CO)C3=O)cc1,2,.,.,.,.
CCSc1nc2ccccc2[nH]1,1,10,3,-7,.
C[C@@H](O)C#Cc1ccc2c(c1)O[C@@H](CN(C)Cc1ccncc1)[C@@H](C)CN([C@@H](C)CO)S2(=O)=O,-12,.,.,.,.
CCCCNC(=O)c1nnn(-c2ccccc2)c1N,43*,16,30,3,.
COc1ccc(NC(=S)Nc2ccc3nccnc3c2)cc1,65*,36,88*,3,.
O=c1c2ccccc2ncn1CCCOc1ccccc1[N+](=O)[O-],62*,6,65,-3,22
Cc1c(/C(O)=C2/C(=O)C(=O)N(CCN3CCOCC3)C2c2ccccn2)cnn1-c1ccccc1 (centres undefined),.,-86,-42,-85*,-33
CCOC(=O)C(C(=O)OCC)C(Nc1ccc(Br)cc1)c1ccccc1 (centres undefined),15,301*,.,227,4
Cc1ccc(S(=O)(=O)N2CCN(CCNC(=O)C(=O)NCc3ccccc3)CC2)cc1,-6,-91,-12,-87*,0
C[C@@H]1CN([C@H](C)CO)S(=O)(=O)c2ccc(Br)cc2O[C@@H]1CN(C)C(=O)C1CCCCC1,-4,.,.,.,.
Nc1nc(-c2cccnc2)nc2sc3c(c12)CCCC3,.,80*,49,28,?
CCOC(=O)c1c(C)oc2c1c(C=NCC1CCCO1)c(O)c1ccccc12 (centres undefined),-6,45,1,14,3
CCc1ccc(C(=O)CSc2nnc(C3CC3)n2C2CC2)cc1,41*,.,39,.,-5
O=S(=O)(c1ccc(Cl)c(Cl)c1)c1snnc1-c1ccccc1,1,431*,-88,296,.
Cc1noc(C)c1S(=O)(=O)Nc1ccc2c(c1)C(=O)N([C@@H](C)CO)C[C@H](C)[C@@H](CN(C)C(=O)Nc1ccccc1)O2,0,.,.,.,.
CO[C@@H]1CN(C)C(=O)c2cc(NS(=O)(=O)c3ccc(Cl)cc3)ccc2OC[C@H](C)N(C)C[C@@H]1C,0,.,.,.,.
CCCNC(=O)Nc1ccc2c(c1)C(=O)N(C)[C@H]1CC[C@@H](CC(=O)NCc3ccccc3)O[C@H]1CO2,-3,.,.,.,.
